In the library only some 5% were active in any assay of this set; here they are far more common.
SENP8 block-1: inhibitors of human SENP8 protease | Q96LD8 | recombinant SENP8, Nedd8 substrate fluorescence | inhibition, % at 20 µM | hit rate 0.64% among 360,000 | AID 602440; in the data active = inhibition mostly above about 40%, no sharp cut-off; inactive = mostly below about 27%
EBI2 block: antagonists of human EBI2 receptor; hit rate 0.81% among 360,000; P32249; inhibition, % at 5 µM; EBI2 beta-arrestin recruitment, luminescence, 7a,25-OHC stimulated; in the data active = inhibition above about 38%;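 note: enzyme fragment complementation signal reports receptor beta-arrestin coupling in cells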
AHR act: activators of human aryl hydrocarbon receptor. P35869. hit rate 2.5% among 320,000. activation, % at 5 µM. AHR-responsive luciferase reporter cells, luminescence. AID 2796; in the data active = activation above about 47%
Target sequence (P35869 whole entry, looked up): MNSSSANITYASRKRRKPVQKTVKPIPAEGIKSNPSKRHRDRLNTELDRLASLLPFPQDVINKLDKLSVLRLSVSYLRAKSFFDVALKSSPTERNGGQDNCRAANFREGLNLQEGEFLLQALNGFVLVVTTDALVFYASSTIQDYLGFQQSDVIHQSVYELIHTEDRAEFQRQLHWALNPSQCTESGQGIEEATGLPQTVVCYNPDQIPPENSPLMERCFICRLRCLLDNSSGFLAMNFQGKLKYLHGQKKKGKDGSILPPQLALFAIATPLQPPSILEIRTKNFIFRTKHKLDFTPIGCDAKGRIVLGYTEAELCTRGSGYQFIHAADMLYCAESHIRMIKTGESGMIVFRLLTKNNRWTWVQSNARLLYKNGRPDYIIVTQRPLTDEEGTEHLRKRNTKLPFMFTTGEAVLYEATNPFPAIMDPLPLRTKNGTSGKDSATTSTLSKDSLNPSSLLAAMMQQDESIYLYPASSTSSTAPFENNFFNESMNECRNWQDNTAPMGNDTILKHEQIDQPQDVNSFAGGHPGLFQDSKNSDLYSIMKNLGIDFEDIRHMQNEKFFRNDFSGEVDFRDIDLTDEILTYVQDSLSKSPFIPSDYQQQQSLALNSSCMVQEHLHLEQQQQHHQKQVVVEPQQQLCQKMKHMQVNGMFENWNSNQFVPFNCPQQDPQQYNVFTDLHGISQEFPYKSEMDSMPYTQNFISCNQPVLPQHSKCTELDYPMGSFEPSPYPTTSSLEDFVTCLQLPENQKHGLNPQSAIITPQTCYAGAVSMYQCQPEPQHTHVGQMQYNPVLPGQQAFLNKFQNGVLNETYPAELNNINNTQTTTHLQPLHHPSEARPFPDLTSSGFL
SENP8 block-2: inhibitors of human SENP8 protease; Q96LD8; purified SENP8, Z-RLRGG-aminoluciferin cleavage, luminescence; inhibition, % at 10 µM; hit rate 1.2% among 330,000; AID 2540; in the data active = inhibition above about 50%
SENP6 inh: inhibitors of human SENP6 protease. inhibition, % at 10 µM. Recombinant SENP6 catalytic domain, aminoluciferin luminescence. AID 2599. Q9GZR1. hit rate 1.8% among 330,000;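 active = inhibition above about 50% at the single tested dose, limit read from the data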
SENP7 block: blocks the human protease SENP7. Q9BQF6. inhibition, % at 5 µM. hit rate 1.5% among 330,000. recombinant SENP7, Z-RLRGG-aminoluciferin luminescence, 40 min. AID 434973;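 active = inhibition above about 50% at the single test dose, limit read from the data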
SENP8 confirm: confirmation of human SENP8 protease inhibitors | Recombinant SENP8, Z-RLRGG-aminoluciferin luminescence, 60 min | AID 488912 | hit rate 40% among 6,200 | inhibition, % at 12.5 µM | shares compounds with SENP7 block;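 active = mean inhibition across replicates above about 50%, limit read from the data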
SENP6 conf: confirmation of human SENP6 protease inhibitors. shares compounds with SENP7 block. recombinant SENP6, Z-RLRGG-aminoluciferin luminescence. inhibition, % at 12.5 µM. hit rate 58% among 6,200. AID 488915
SENP7 conf: confirmation of human SENP7 protease inhibitors | shares compounds with SENP7 block | recombinant SENP7, Z-RLRGG-aminoluciferin luminescence, 40 min | inhibition, % at 12.5 µM | hit rate 69% among 6,200 | AID 488917
Casp3 SENP sel: selectivity test for SENP inhibitors: human caspase-3 inhibition; shares compounds with SENP7 block; purified caspase-3, Z-DEVD-aminoluciferin luminescence, 60 min; inhibition, % at 12.5 µM; hit rate 60% among 6,200; AID 488918;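 active = mean inhibition above about 50%, limit read from the data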
SENP luc ctr: counter-screen for SENP inhibitors: luminescence interference; shares compounds with SENP7 block; Pre-incubated SENP8/Z-RLRGG-aminoluciferin, luciferase luminescence interference; inhibition, % at 12.5 µM; hit rate 39% among 6,200; AID 488919;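 active = mean inhibition above about 50% when retested at one dose, limit read from the data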
Each line names hits and unclear results; the compound was inactive in the other large screens (follow-up assays come after a bar, where shown).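 Rule for the calls, unless noted: active = mean inhibition above about 50% in the one-dose retest (limit read from the data); inactive = the rest.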

O=C(O)c1cccc(NC(=S)NC(=O)c2cccc(OCc3ccccc3)c2)c1	SENP6 inh 56 | SENP8 confirm 71 | SENP6 conf 61 | SENP7 conf 76 | Casp3 SENP sel inactive | SENP luc ctr 63
COC/C=C/C1=CC2=CC(=O)C(C)(OC(=O)c3cnc4ccccc4n3)C(=O)C2=CN1c1ccc(OC)cc1 (stereo unspecified)	none
COc1ccc(OC)c(N=C2SCCCN2C(=O)c2ccc(N3C(=O)CCC3=O)cc2)c1	none (no result: SENP8 block-1, EBI2 block)
Cn1cccc1/C=N/n1c(-c2ccccc2)n[nH]c1=S	none
c1cc(Nc2cccc3nccnc23)c2nccnc2c1	none
Cc1ccsc1C1NC(=O)c2c(sc3c2CCCC3)N1 (stereo unspecified)	AHR act 113.6, SENP6 inh 73.9, SENP7 block 53.7 | SENP8 confirm inactive | SENP6 conf 67.6 | SENP7 conf 81.7 | Casp3 SENP sel 53.2 | SENP luc ctr inactive
CC1=NN(C(N)=S)C(=O)C1N=Nc1cccc(C(=O)O)c1 (stereo unspecified)	SENP8 block-2 85, SENP6 inh 93, SENP7 block 91 (no result: AHR act) | SENP8 confirm 92 | SENP6 conf 92 | SENP7 conf 100 | Casp3 SENP sel 84 | SENP luc ctr inactive
Cc1ccc2oc(=O)c3cc(C(=O)N4CCN(C(=O)c5ccco5)CC4)sc3c2c1	none (no result: SENP8 block-1, EBI2 block)
CCC(CC)C(=O)N(C)c1c(C)nc2c(OCc3cc(Cl)cc(Cl)c3)cccn12	none (no result: AHR act, SENP8 block-2, SENP6 inh, SENP7 block)
CC(=O)N1CCCC(C)(C(=O)Nc2ccc3oc(C)nc3c2)C1 (stereo unspecified)	none (no result: AHR act, SENP8 block-2, SENP6 inh, SENP7 block)
O=S1(=O)CC(N2CCCCC2)CN1CCc1ccccc1 (stereo unspecified)	none (no result: AHR act, SENP8 block-2, SENP6 inh, SENP7 block)
Nc1ccccc1C(=O)Nc1cccc(C(=O)O)c1	SENP8 block-2 92.2, SENP6 inh 95.0 | SENP8 confirm 96.4 | SENP6 conf 96.8 | SENP7 conf 101.2 | Casp3 SENP sel 81.6 | SENP luc ctr 95.9
c1ccc(-c2csc(Nc3ccc4c(c3)OCCO4)n2)cc1	AHR act 60.9, SENP8 block-2 90.9, SENP6 inh 95.5, SENP7 block 91.2 | SENP8 confirm 94.6 | SENP6 conf 95.3 | SENP7 conf 100.7 | Casp3 SENP sel 73.5 | SENP luc ctr 84.2
Nc1[nH]nc2c1NN(c1ccc(Cl)cc1Cl)N2	AHR act 75, SENP6 inh 65 | SENP8 confirm inactive | SENP6 conf inactive | SENP7 conf inactive | Casp3 SENP sel inactive | SENP luc ctr inactive
O=C(O)C1(Nc2ccccc2Cl)CCCC1	none (no result: AHR act, SENP8 block-2, SENP6 inh, SENP7 block)
c1ccc(CNc2ccc3ccccc3n2)nc1	SENP8 block-2 86, SENP6 inh 87 | SENP8 confirm 88 | SENP6 conf 89 | SENP7 conf 99 | Casp3 SENP sel 92 | SENP luc ctr 91
O=C1c2ccccc2C(=O)N1/N=C/c1ccc(O)c(O)c1	SENP8 block-2 50.7, SENP6 inh 65.6 | SENP8 confirm inactive | SENP6 conf inactive | SENP7 conf 82.2 | Casp3 SENP sel 70.0 | SENP luc ctr 64.4
CC(C)COC(=O)c1ccc2c(c1O)C(=O)c1ccccc1C2=O	SENP6 inh 81, SENP7 block 93 | SENP8 confirm 85 | SENP6 conf 88 | SENP7 conf 95 | Casp3 SENP sel 59 | SENP luc ctr 52
O=C(Nc1cccc(Cl)c1)c1cc(-c2ccco2)on1	SENP8 block-2 78, SENP6 inh 83, SENP7 block 87 | SENP8 confirm inactive | SENP6 conf 81 | SENP7 conf 97 | Casp3 SENP sel 77 | SENP luc ctr inactive
Cc1ccc(-c2nc(-c3ccccn3)no2)cc1[N+](=O)[O-]	SENP8 block-2 85, SENP6 inh 92, SENP7 block 88 | SENP8 confirm 63 | SENP6 conf 83 | SENP7 conf 88 | Casp3 SENP sel 85 | SENP luc ctr inactive
NCCNC(=O)c1c(NC(=O)c2ccccc2)sc2c1CCCC2	none
COc1ccccc1CNC(=O)COc1cccc(-n2cnnn2)c1	none
CCOC(=O)N1CCN(Cc2nc(N)nc(Nc3ccc(C)cc3C)n2)CC1	none
Cc1oc(-c2ccc3c(c2)OCCO3)cc1C(=O)NC(CCC(=O)O)C(=O)O (stereo unspecified)	none
COc1ccc(OC)c(Nc2nc(C3CC3)nc3c2nnn3Cc2ccccc2)c1	none
O=C(Nc1ccccc1)Nc1ccccc1Br	SENP8 block-2 73, SENP6 inh 59, SENP7 block 81 | SENP8 confirm inactive | SENP6 conf 82 | SENP7 conf 96 | Casp3 SENP sel 78 | SENP luc ctr inactive
CCNC(=S)NCc1ccco1	none
N#Cc1ccc(C(=O)Nc2cccc(S(=O)(=O)NC3=NCCC3)c2)cc1	none
CCOC(=O)c1ccc(N/C=C/C(=O)c2ccc(OC)c(OC)c2)cc1	none
COC(=O)c1ccc(NC(=O)Nc2ccc(F)cc2F)cc1	SENP8 block-2 64, SENP6 inh 81, SENP7 block 88 | SENP8 confirm inactive | SENP6 conf inactive | SENP7 conf 77 | Casp3 SENP sel 72 | SENP luc ctr inactive
O=C1/C(=C\c2ccc(-c3ccccc3[N+](=O)[O-])o2)C(c2ccccc2)=NN1c1ccccc1	SENP6 inh 58 | SENP8 confirm inactive | SENP6 conf inactive | SENP7 conf inactive | Casp3 SENP sel inactive | SENP luc ctr inactive
COCCNC(=O)C1CCCN(Cc2ccc(C)cc2)CC1 (stereo unspecified)	none (no result: AHR act, SENP8 block-2, SENP6 inh, SENP7 block)
COc1ccccc1CNC(=O)[C@H](C)NC(=O)C1CCN(C(=O)[C@@H](N)Cc2ccccc2)CC1	none
COc1ccc(C(=O)Nc2cccc(C(=O)O)c2)cc1S(=O)(=O)N1CCCC1	SENP6 inh 51, SENP7 block 54 | SENP8 confirm inactive | SENP6 conf inactive | SENP7 conf 73 | Casp3 SENP sel inactive | SENP luc ctr inactive
COc1ccc(OC)c(NC(=O)C(=O)NNC(=O)C23CC4CC(CC(C4)C2)C3)c1	none
Cc1cc(=O)[nH]c(N=N/C(=N/Nc2ccc(O)cc2)c2ccccc2)n1	SENP6 inh 61 | SENP8 confirm inactive | SENP6 conf inactive | SENP7 conf inactive | Casp3 SENP sel inactive | SENP luc ctr inactive
O=C(C[C@H]1C=C[C@@H](NS(=O)(=O)c2ccccc2)[C@@H](CO)O1)NCc1ccc(Cl)c(Cl)c1	none (no result: AHR act, SENP8 block-2, SENP6 inh, SENP7 block)

High-throughput results: PubChem, several laboratories
